# Laboratory results as given in PubChem BioAssay.
# Values without a mark were called inactive. Entries that show only a call come without a potency. For some of these results: Potency and affinity values are given separately. Active and inactive are the calls of the source. Unless noted, the rule behind the calls is not given here.
# What was measured:
# [1] = antimalarial activity against Dd2 strain (AID 2302;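 active = growth inhibition above 50% at the single 2 µM test dose, taken to imply half-maximal potency below 2 µM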); details: P. falciparum Dd2 in RBCs, LDH growth readout, 72 h; at 2 µM; active compounds read high
# [2] = HepG2 cytotoxicity, primary screen, cytotoxicity control for P. falciparum antimalarial project, cell-based, ATP luminescence (AID 2303;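 active = inhibition above 50%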); details: HepG2 viability, 24-48 h, at 10 µM, active compounds read high
# [3] = target: L-lactate dehydrogenase (Plasmodium falciparum (isolate CDC / Honduras)) (UniProt Q27743); assay: PfLDH activity inhibition – cell lysate, 3D7 strain, counter-screen for P. falciparum growth inhibition project (AID 2304); details: P. falciparum 3D7 crude extract, LDH APAD/NBT absorbance; at 2 µM; active compounds read high
# L-lactate dehydrogenase (Plasmodium falciparum (isolate CDC / Honduras)), sequence (Q27743 whole entry, looked up): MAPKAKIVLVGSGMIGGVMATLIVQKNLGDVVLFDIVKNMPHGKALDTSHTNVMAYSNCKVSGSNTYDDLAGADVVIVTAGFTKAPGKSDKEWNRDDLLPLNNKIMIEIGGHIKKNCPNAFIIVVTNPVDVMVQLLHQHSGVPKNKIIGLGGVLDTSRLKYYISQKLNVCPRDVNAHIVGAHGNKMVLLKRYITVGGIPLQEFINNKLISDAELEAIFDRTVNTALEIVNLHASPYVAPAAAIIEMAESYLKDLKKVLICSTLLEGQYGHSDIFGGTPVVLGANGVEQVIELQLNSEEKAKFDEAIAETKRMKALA
# [4] = inhibition of 3D7 malaria parasite growth – strain 3D7 (AID 2306); details: P. falciparum 3D7 erythrocytic growth, LDH absorbance, 72 h; at 2 µM; active compounds read high
# [5] = target: Calcium-dependent protein kinase 1 (Plasmodium falciparum (isolate 3D7)) (UniProt P62344); assay: PfCDPK1 kinase inhibitors, biochemical, TCAMS library (AID 1159585; cut-off not given, nearly all actives have IC50 up to about 0.98 µM;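 note: inhibitors leave more ATP so luminescence rises with inhibition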); details: recombinant PfCDPK1, Kinase-Glo ATP depletion luminescence
# Calcium-dependent protein kinase 1 (Plasmodium falciparum (isolate 3D7)), sequence (P62344 whole entry, looked up): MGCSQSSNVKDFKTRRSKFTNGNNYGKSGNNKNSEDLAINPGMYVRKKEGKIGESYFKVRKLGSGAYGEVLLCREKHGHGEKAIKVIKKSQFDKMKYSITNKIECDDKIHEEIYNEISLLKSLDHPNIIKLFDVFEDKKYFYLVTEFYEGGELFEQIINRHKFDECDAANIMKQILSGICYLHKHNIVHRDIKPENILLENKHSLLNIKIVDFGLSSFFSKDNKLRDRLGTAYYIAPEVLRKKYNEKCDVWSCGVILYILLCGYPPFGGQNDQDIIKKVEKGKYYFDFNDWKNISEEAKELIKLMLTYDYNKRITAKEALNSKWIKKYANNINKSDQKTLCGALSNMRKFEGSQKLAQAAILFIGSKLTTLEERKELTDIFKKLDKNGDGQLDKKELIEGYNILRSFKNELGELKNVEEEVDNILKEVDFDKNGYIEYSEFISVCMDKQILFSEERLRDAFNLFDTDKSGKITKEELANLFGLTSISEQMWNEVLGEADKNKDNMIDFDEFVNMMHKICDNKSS
# [6] = target: Plasmodium falciparum protein kinase 6 (PK6, PF3D7_1337100) (UniProt Q8IDW1); assay: PfPK6 kinase inhibitors, biochemical, TCAMS library (AID 1159586); details: recombinant PfPK6, Kinase-Glo ATP depletion luminescence
# Plasmodium falciparum protein kinase 6 (PK6, PF3D7_1337100), sequence (Q8IDW1 1-305): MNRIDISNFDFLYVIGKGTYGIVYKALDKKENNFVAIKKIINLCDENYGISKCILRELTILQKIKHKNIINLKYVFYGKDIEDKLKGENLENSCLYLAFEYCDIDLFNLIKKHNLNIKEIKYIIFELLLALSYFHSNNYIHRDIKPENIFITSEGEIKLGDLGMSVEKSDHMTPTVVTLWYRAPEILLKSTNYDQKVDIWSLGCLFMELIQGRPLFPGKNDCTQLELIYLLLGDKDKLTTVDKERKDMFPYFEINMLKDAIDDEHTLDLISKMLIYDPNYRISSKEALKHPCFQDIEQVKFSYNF
# [7] = target: Protein kinase 7 (PK7), Plasmodium falciparum 3D7 (PF3D7_0213400) (UniProt Q7YTF7); assay: inhibition of Plasmodium PK7 catalytic activity – biochemical, TCAMS antimalarial set, Kinase-Glo luminescence (AID 1159587); details: recombinant PfPK7, Kinase-Glo ATP depletion luminescence
# Protein kinase 7 (PK7), Plasmodium falciparum 3D7 (PF3D7_0213400), sequence (Q7YTF7 1-343): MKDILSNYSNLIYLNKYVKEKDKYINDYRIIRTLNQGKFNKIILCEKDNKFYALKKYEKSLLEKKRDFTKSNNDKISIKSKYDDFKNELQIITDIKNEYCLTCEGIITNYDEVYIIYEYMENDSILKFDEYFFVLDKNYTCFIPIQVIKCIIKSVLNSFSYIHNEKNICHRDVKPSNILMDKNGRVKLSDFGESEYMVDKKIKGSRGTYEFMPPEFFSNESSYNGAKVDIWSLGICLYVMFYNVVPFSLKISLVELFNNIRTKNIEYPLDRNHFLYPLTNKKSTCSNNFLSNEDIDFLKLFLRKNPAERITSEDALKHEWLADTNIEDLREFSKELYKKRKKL
# [8] = target: Calcium-dependent protein kinase 4 (Plasmodium falciparum (isolate 3D7)) (UniProt Q8IBS5); assay: PfCDPK4 kinase inhibitors, biochemical, TCAMS library (AID 1159588; cut-off not given, nearly all actives have IC50 up to about 0.91 µM); details: recombinant PfCDPK4, Kinase-Glo ATP depletion luminescence
# Calcium-dependent protein kinase 4 (Plasmodium falciparum (isolate 3D7)), sequence (Q8IBS5 whole entry, looked up): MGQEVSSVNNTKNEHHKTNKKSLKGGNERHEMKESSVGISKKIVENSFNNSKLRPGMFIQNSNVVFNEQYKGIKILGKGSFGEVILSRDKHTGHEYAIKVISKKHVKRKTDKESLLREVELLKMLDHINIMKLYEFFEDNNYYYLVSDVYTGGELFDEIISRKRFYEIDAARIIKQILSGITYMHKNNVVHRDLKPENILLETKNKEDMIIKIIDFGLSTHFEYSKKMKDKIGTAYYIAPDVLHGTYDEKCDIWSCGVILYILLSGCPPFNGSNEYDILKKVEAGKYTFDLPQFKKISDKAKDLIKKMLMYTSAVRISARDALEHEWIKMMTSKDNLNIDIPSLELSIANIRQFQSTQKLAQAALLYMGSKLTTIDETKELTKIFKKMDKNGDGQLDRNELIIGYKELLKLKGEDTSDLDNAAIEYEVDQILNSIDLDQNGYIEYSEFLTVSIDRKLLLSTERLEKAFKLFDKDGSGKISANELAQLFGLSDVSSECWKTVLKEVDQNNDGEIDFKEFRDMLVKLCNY
SMILES,growth inhibition [1],inhibition [2],inhibition [3],growth inhibition [4],outcome [5],outcome [6],outcome [7],outcome [8]
Cc1ccc(NC(=O)c2ccc3ncccc3c2)cc1OC1CCN(Cc2ccsc2)C1 (stereo not given),49%,5%,-3%,88% (active),inactive,inactive,inactive,inactive
CCCN1CCN(CC(O)CNC(=O)Nc2ccc(Cl)cc2)CC1 (stereo not given),100% (active),6%,-3%,100% (active),inactive,inactive,inactive,inactive
O=C(Nc1ccc(Cn2ncc(N3CCCNCC3)c(Cl)c2=O)cc1)Nc1cc(C(F)(F)F)cc(C(F)(F)F)c1,29%,25%,3%,100% (active),inactive,inactive,inactive,inactive
O=C(Nc1ccc(Cl)cc1)Nc1cccc(-c2ccc(-c3nc4ccc(F)cc4[nH]3)cc2)c1,99% (active),73% (active),-1%,101% (active),inactive,inactive,inactive,inactive
Fc1ccc2nc(-c3ccc(-c4ccc(CN5CCN(CCN6CCOCC6)CC5)cc4)s3)[nH]c2c1,98% (active),39%,-3%,99% (active),inactive,inactive,inactive,inactive
O=C(NCC1CC1)C1CCN(C(c2ccccc2)c2nc3ccccc3s2)CC1 (stereo not given),49%,-3%,8%,92% (active),inactive,inactive,inactive,inactive
COc1cccc(CCc2ccc(O)c3c2C[C@H]2C[C@H]4[C@H](N(C)C)C(=O)C(C(N)=O)=C(O)[C@@]4(O)C(=O)C2=C3O)c1,67% (active),43%,-4%,93% (active),inactive,inactive,inactive,inactive
CC(C)C[C@H](NC(=O)[C@H](Cc1ccccc1)N(C[C@H](Cc1ccccc1)NC(=O)OC(C)(C)C)C(=O)C(F)(F)F)C(=O)NC1CCN(Cc2ccccc2)CC1,82% (active),13%,-5%,92% (active),inactive,inactive,inactive,inactive
COc1ccc(CN2CCN(Cc3cc(Cl)ccc3O)CC2CCO)c(C)c1C (stereo not given),76% (active),1%,3%,94% (active),inactive,inactive,inactive,inactive
CCOc1ccc(-c2nonc2NC(=O)c2ccccc2Cl)cc1OCC,100% (active),3%,4%,101% (active),inactive,inactive,inactive,inactive
CCCNC(=O)c1cncc(-c2ccc(CNC(CC)c3ccccc3)cc2)c1 (stereo not given),1%,20%,0%,92% (active),inactive,inactive,inactive,inactive
N#Cc1ccc(C(=O)Nc2ccc(-c3cccc(CN4CCCC4)c3)cc2)cc1,1%,17%,-1%,89% (active),inactive,inactive,inactive,inactive
CS(=O)(=O)CCNCc1nc(-c2ccc3c(Nc4ccc(F)c(O)c4)ccnc3c2)cs1,84% (active),-10%,3%,95% (active),inactive,inactive,inactive,inactive
CC(C)CNCc1cccc(-c2ccccc2CNC2CCN(Cc3ccccc3)CC2)c1,39%,25%,-6%,100% (active),inactive,inactive,inactive,inactive
O=C(Nc1ccc(N2CCNCC2)cc1)c1ccn2ncc(-c3cccc(Cl)c3)c2n1,53% (active),79% (active),-2%,96% (active),inactive,inactive,inactive,inactive
COc1ccc2nccc([C@@H](O)CN3CCC(NC(=O)C(c4cccs4)N4CCN(c5ccc(F)cc5)CC4)CC3)c2c1 (stereo not given in full),45%,9%,3%,97% (active),inactive,inactive,inactive,inactive
Cc1cccc2[nH]c(-c3cccc(-c4cccc(NC(=O)Cc5cnc[nH]5)c4)c3)nc12,100% (active),32%,-4%,102% (active),inactive,inactive,inactive,inactive
Cc1nc(NCc2ccccc2)cc(NCC(O)c2ccc(O)cc2)n1 (stereo not given),10%,5%,-2%,85% (active),inactive,inactive,inactive,inactive
CN1CCCC(CN2CCN(Cc3ccc(-c4cccc(-c5nc6ccccc6[nH]5)c4)cc3)CC2)C1 (stereo not given),100% (active),57% (active),-3%,101% (active),inactive,inactive,inactive,inactive
CCc1ccc(NC(=O)c2ccc(CN3CCCN(Cc4cccc(O)c4)CC3)cc2)cc1,55% (active),51% (active),0%,100% (active),inactive,inactive,inactive,inactive
